The values below come from PubChem BioAssay (NCATS).

Inconclusive results are not listed. Unmarked numbers belong to inactive results. Active and inactive are the calls of the source. Calls follow the shape of the dose curve; as a rule, active = well fitted curve in the direction sought with a large enough effect; inconclusive = small, poorly fitted or top-dose-only effect, or another doubt; inactive = no such curve, though single readings can be large; an effect the other way counts as inactive or inconclusive.

The target in assay [1] is Cellular tumor antigen p53 (Homo sapiens) (UniProt P04637). Briefly: Primary qHTS for small molecule compounds that upregulate eGFP-tagged delta133p53alpha (in N-terminal) cells. (AID 2060322). Also: nearly all actives have a fitted effect of over 75% in size. Also: potency is read from the fitted curve at half-maximal effect.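 As to activation: cells pre-induced with doxycycline then dosed without doxycycline; series mostly up to about 56 µM; 0% = DMSO vehicle and 100% = reference activator.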 The settings on record: NCI-H358 eGFP-delta133p53alpha fluorescence, 24 h; activation: active compounds read high. The procedure, abridged: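 NCI-H358 cells pre-induced 24 h with 10 ng/ml doxycycline for eGFP-delta133p53alpha, plated dox-free and exposed 24 h at 37C to titrated compounds. Fixed, Hoechst-stained; gated GFP peak intensity by laser scanning cytometry, normalized to DMSO (0%) and 57.5 uM 5-azacytidine (100%).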
Cellular tumor antigen p53 (Homo sapiens), sequence (P04637 whole entry, looked up): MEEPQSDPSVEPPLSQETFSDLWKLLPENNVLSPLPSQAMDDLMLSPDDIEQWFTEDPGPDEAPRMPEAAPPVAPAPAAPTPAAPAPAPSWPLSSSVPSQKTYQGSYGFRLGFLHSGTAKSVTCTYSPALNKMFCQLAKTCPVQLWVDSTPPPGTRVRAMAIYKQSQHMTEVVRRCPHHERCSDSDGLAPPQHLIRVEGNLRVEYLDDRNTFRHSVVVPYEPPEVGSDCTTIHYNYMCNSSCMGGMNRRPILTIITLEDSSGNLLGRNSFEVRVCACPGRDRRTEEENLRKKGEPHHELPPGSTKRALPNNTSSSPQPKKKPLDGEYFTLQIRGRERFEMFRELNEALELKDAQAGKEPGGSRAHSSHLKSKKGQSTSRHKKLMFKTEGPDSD

Assay [2] concerns the target Aldehyde dehydrogenase, mitochondrial (Homo sapiens) (UniProt P05091). In words: qHTS for Inhibitors of the Aldehyde Dehydrogenase Family (ALDH2) Primary screen (AID 2061308).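 Also: plate controls were vehicle for no effect and reference inhibitor for full effect; nearly all actives have a fitted effect of over 55% in size.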
The target in assay [3] is Retinaldehyde dehydrogenase 3 (Homo sapiens) (UniProt P47895). In words: qHTS for Inhibitors of the Aldehyde Dehydrogenase Family (ALDH1A3) Primary screen (AID 2061315).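 Also: plate controls were DMSO vehicle for no effect and reference inhibitor for full effect.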 A general note: Quantitative high-throughput screening tests each substance at several concentrations.

With `CC1(C)SC2C(NC(=O)[C@H](C(=O)O)c3ccsc3)C(=O)N2C1C(=O)O` (some centres not stated), the activation in assay [1] is 3.67%. Further, the Potency entry in assay [2] and in assay [3] was “inactive” in each case.
Turning to `C[C@@H]1CCC2C(C)(C)[C@H](O)CC[C@]2(C)[C@@]12Cc1c(O)cc3c(c1O2)CN(CCO)C3=O` (some centres not stated), the activation in assay [1] was 11.5%. Further, the Potency result in assay [2] and in assay [3] was “inactive” each time.
For the molecule `N#Cc1ccc(-c2ccc(S(=O)(=O)Nc3cccc(N)n3)cc2)cc1`, the activation in assay [1] is 2.86%. Moreover, the Potency result in assay [2] and in assay [3] was “inactive” in each case.
As for `CC(=O)O[C@@H]1C(O)C[C@@]2(C)C(CC[C@@H](C)C23Cc2c(O)cc4c(c2O3)CNC4=O)C1(C)C` (some centres not stated), the activation in assay [1] was -14.5%. Besides, the Potency result in assay [2] and in assay [3] was “inactive” throughout.
Turning to `COC1/C=C/C(C)(O)C(SCC(N)C(=O)O)CC(=O)OC(C)C(C)CC/C=C/1C` (configuration not stated), in assay [1], the activation is 0.763%. Also, the Potency entry in assay [2] and in assay [3] was “inactive” in each case.
Turning to `COC(=O)c1cc(CN2CCN(C(=N)N)CC2)cc(C(=O)N2CCN(C(=O)c3ccc(C(=N)N)cc3)CC2)c1`, the activation in assay [1] was 1%. Further, the Potency result in assay [2] and in assay [3] was “inactive” in each case.
As to `C=C1CCC2C(C)(C)CC(O)CC2(C)C1CCC(C)CC(=O)O` (configuration not stated), the activation in assay [1] is 2.68%. Further, the Potency result in assay [2] and in assay [3] was “inactive” in each case.
`CCCCCCc1cccc(NC(=O)[C@H](N)CCP(=O)(O)O)c1`: the activation in assay [1] is 1%. The Potency result in assay [2] and in assay [3] was “inactive” each time.
In the case of `CC1OC(OC2C(OC(=O)[C@]34CCC(C)(C)C[C@H]3C3=CCC5[C@@]6(C)CC[C@H](OC7OC(C(=O)O)C(O)C(O)C7O)C(C)(C)C6CC[C@@]5(C)[C@]3(C)CC4O)OC(CO)C2O)C(O)C(O)C1OC1OCC(O)C(O)C1O` (some centres not stated), the activation in assay [1] was -3.82%. The Potency entry in assay [2] and in assay [3] was “inactive” in each case.
As for `C=C1C(OC(C)=O)CCC2(C)CC3(O)OC(=O)C(C)=C3CC12` (configuration not stated), the activation in assay [1] was -3.57%. Besides, the Potency entry in assay [2] and in assay [3] was “inactive” in each case.
For the molecule `CC1=C2C(=O)C=C(CO)C2C2OC(=O)C(CS(=O)(=O)O)C2C(OC(=O)Cc2ccc(O)cc2)C1` (configuration not stated), the activation in assay [1] was -22.1%. Further, the Potency result in assay [2] and in assay [3] was “inactive” in each case.
Consider `COc1cc(NC(=O)Nc2cccc(CNC(=O)O[C@H]3CCOC3)c2)ccc1-c1cnco1`, for which, in assay [1], the activation was 7.14%. For the same molecule, the Potency result in assay [2] and in assay [3] was “inactive” each time.
On to `C=CC(C)(C)C12Nc3c(ccc4c3OC(C)(C)C=C4)C1(O)CC1C(=O)N3CCCC3C(=O)N12` (configuration not stated), for which the activation in assay [1] is -0.763%. The Potency entry in assay [2] and in assay [3] was “inactive” each time.
For the molecule `COC(=O)c1ccc(OC)cc1O[C@@H]1O[C@H](CO[C@@H]2OC[C@@H](O)[C@H](O)[C@H]2O)[C@@H](O)[C@H](O)[C@H]1O`, in assay [1], the activation is -22.3%. The Potency result in assay [2] and in assay [3] was “inactive” in each case.
As for `C[C@H]1/C=C/C=C/C=C/C=C/C=C/[C@@H](O)[C@H](C(=O)O)[C@H](O)C[C@H](O)CCC[C@H](O)C[C@H](O)C[C@H](O)[C@@H](C)C(=O)O[C@@H]1C`, the activation in assay [1] was 13.7%. Also, the Potency result in assay [2] and in assay [3] was “inactive” each time.
On to `COc1cc2ncnc(Nc3ccc(F)c(Cl)c3)c2cc1OCCCN1CCOCC1`, for which, in assay [1], the activation is -5.67%. Besides, the Potency entry in assay [2] and in assay [3] was “inactive” each time.
For the molecule `CC(C)(C)NCc1cc(Nc2ccnc3cc(Cl)ccc23)c2c(c1O)CCCC2`, the activation in assay [1] is -11%. The activity change, negative = inhibition in assay [2] is -0.555% [at 0.464 µM]; in assay [3], -4.88% [at 0.464 µM].
Consider `CC(C)CC1NC(=O)C(C)NC(=O)C(CC(C)C)OC(=O)CCCNC1=O` (configuration not stated), for which the activation in assay [1] is -2.68%. The Potency entry in assay [2] and in assay [3] was “inactive” throughout.
For `C=C1CC/C=C(/CO)C(=O)C[C@@H]2[C@@H]1C[C@@]2(C)COC(C)=O`, the activation in assay [1] was 11.5%. In addition, the Potency entry in assay [2] and in assay [3] was “inactive” throughout.
As to `C[C@@H]1C[C@@H](O)[C@@]23CO[C@]2(CO)C[C@@H](O)CC3[C@@]12CC(c1ccoc1)OC2=O` (some centres not stated), the activation in assay [1] was -7.14%. For the same molecule, the Potency entry in assay [2] and in assay [3] was “inactive” throughout.
Consider `O=C(/C=C/c1ccc(O)cc1)OCC1=C[C@@H](O)[C@@H]2C=CO[C@@H](O[C@@H]3O[C@H](CO)[C@@H](O)[C@H](O)[C@H]3O)[C@H]12`, for which the activation in assay [1] is -9.16%. The Potency result in assay [2] and in assay [3] was “inactive” each time.
Consider `CC(C)CNC(=O)/C=C/CCCCc1ccc2c(c1)OCO2`, for which the activation in assay [1] is 10.7%. For the same molecule, the Potency entry in assay [2] and in assay [3] was “inactive” throughout.
For `C=C1C(=O)O[C@@H]2[C@H]1CCC(C)=C1CCC(=O)O[C@]12C`, in assay [1], the Potency was 12 µM (active). Besides, the Potency result in assay [2] and in assay [3] was “inactive” throughout.
Consider `CC(=O)OC1C(OC(=O)c2ccccc2)C2C(=C(C)CCC2(C)C)C23CCC(C)(C2)C(=O)CC13` (configuration not stated), for which the activation in assay [1] is -13%. Also, the Potency result in assay [2] and in assay [3] was “inactive” in each case.
`C/C=C/C(O)C1OC(=O)CC1Nc1ccc(C(=O)O)cc1` (configuration not stated): the activation in assay [1] was 5.34%. For the same molecule, the Potency entry in assay [2] and in assay [3] was “inactive” in each case.
`CCCN1CCC(c2cccc(S(C)(=O)=O)c2)CC1`: the activation in assay [1] is -11.9%. The Potency entry in assay [2] and in assay [3] was “inactive” each time.
On to `O=C(O)CCc1cccc(O)c1O[C@@H]1O[C@H](CO)[C@@H](O)[C@H](O)[C@H]1O`, for which the activation in assay [1] was 0%. Besides, the Potency result in assay [2] and in assay [3] was “inactive” each time.
Regarding `C=C1CC23CC1(O)CCC2C1=CC2OC(=O)C(C)(C2O)C1C3C(=O)O` (configuration not stated), the activation in assay [1] was 6.87%. In addition, the Potency result in assay [2] and in assay [3] was “inactive” each time.
With `CC(C)=CCC/C(C)=C/CO[C@@H]1O[C@H](CO[C@@H]2O[C@@H](CO)[C@H](O)[C@H]2O)[C@@H](O)[C@H](O)[C@H]1O`, in assay [1], the activation was -29.5%. The Potency entry in assay [2] and in assay [3] was “inactive” in each case.
